This note sets out measurements from PubChem BioAssay (NCATS).

The subject of one assay is MCC-13. Description: qHTS assay to identify novel small-molecules to repurpose for Merkel cell carcinoma treatment (AID 1296009). Note: nearly all actives have a fitted effect of over 60% in size. The settings on record: MCC and control cell lines, CellTiter-Glo viability, 72 h; series mostly up to 46 µM. The method in brief:
(§1)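 Cells were treated for 72 hr at 37 degree celsius with compounds in 8- or 11-point dose response. Viability was read by CellTiter-Glo luminescence, normalized to no-cell (cytotoxicity) and DMSO controls.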
On the technique in general: In qHTS, concentration-response curves come from the screen itself.

For the next assay, the system named is MCC-26. Described as above. As to conditions: MCC and control cell lines, CellTiter-Glo viability, 72 h; series mostly up to 46 µM. The method in brief:
as §1
For orientation: Cellular ATP, detected with luciferase, serves as a proxy for viable cell number.

A further assay relates to MKL-1. Described as above. The settings on record: MCC and control cell lines, CellTiter-Glo viability, 72 h; series mostly up to 46 µM. The method in brief:
as §1

Another assay concerns MKL-2. The description is as above. The settings on record: MCC and control cell lines, CellTiter-Glo viability, 72 h; series mostly up to 46 µM. The gist of the method:
as §1

The subject of a further assay is UISO. Described as above. The settings on record: MCC and control cell lines, CellTiter-Glo viability, 72 h; series mostly up to 46 µM. The method in brief:
as §1

The test system of another assay is WaGa. The assay is described as above. The settings on record: MCC and control cell lines, CellTiter-Glo viability, 72 h; series mostly up to 46 µM. The method in brief: as §1
The test system of a further assay is C33A. Nature of the assay: Primary qHTS to identify gynecologic anti-cancer compounds using libraries of approved drugs and bioactive compounds (AID 1345084). Note: nearly all actives have a fitted effect of over 55% in size. As to conditions: Gynecologic cancer cell panel viability, ATPlite luminescence, 48 h; series mostly up to 57.5 µM. The gist of the method:
(§2)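 Luminescence from the ATPlite ATP-monitoring reagent indicates viable cell number; lower signal means cytotoxicity. Cells received compound 16 h after seeding and were exposed for 48 h across five concentrations.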

In a further assay the test system is CAOV3. The description is as above. The settings on record: Gynecologic cancer cell panel viability, ATPlite luminescence, 48 h; series mostly up to 57.5 µM. The gist of the method:
as §2

Each structure is given as a SMILES string. Inconclusive results are not listed. Unmarked numbers belong to inactive results. Activity calls are given as the source filed them. Calls come from the whole dose curve; as a rule, active = well fitted curve in the direction sought with a large enough effect; inconclusive = small, poorly fitted or top-dose-only effect, or another doubt; inactive = no such curve, though single readings can be large; an effect the other way counts as inactive or inconclusive. *1 amine or outer side, *2 acyl side, *3 side chain or, on linkers, in order; H or OH if unused. Where a SMILES comes first, the peptide text is derived from it. Bridges are numbered along the chain shown (N, C = ends). [ ]: non-standard residue; d: D form. The star is where a group is joined. ξ: configuration not given here. X10 = NC1=NCCC(C(N[*:1])C(=O)[*:2])N1; ΔAla(3-NHCONH2) = NC(=O)NC=C(N)C(=O)O; ξβ3hOrn = NCCCC(N)CC(=O)*; Dap = NC[CH](N)C(=O)O
% is set by controls: 0 for no effect and ±100 for the full control effect; potency is the fitted concentration of half-maximal effect.

With `CN1Cc2cc(C(=O)N3CCC(C4CCNCC4)CC3)ccc2NC(CC(=O)O)C1=O` (stereo not drawn), the Potency entry in the assay on MCC-13, in the assay with MCC-26, in the assay on MKL-1, with MKL-2, in the assay with UISO and with WaGa was “inactive” in each case. The Potency result in the assay with C33A was “inactive”.
`NCCCC(N)CC(=O)NCC1NC(=O)C(CO)NC(=O)C(N)CNC(=O)C(C2CCN=C(N)N2)NC(=O)C(=CNC(N)=O)NC1=O` (stereo not drawn) (H-[Dap]S[Dap](ξβ3hOrn)[ΔAla(3-NHCONH2)][X10]; lactam 1-C; configuration not given here): the activity change, negative = cytotoxicity in the assay with MCC-13 was 7.39% [at 0.597 µM]; with MCC-26 it was 12.9% [at 0.597 µM]; in the assay on MKL-1 it was 3.4% [at 0.597 µM]; in the assay on MKL-2 it was 1.36% [at 0.597 µM]; with UISO it was 24.3% [at 0.597 µM]; in the assay on WaGa, 13.5% [at 0.597 µM]. Also, the activity change, negative = cytotoxicity was 15.1% [at 0.462 µM] in the assay on C33A and 10.4% [at 0.462 µM] with CAOV3.
As for `CCOCCn1c(C2CCN(CCc3ccc(C(C)(C)C(=O)O)cc3)CC2)nc2ccccc21`, the Potency result in the assay on MCC-13, in the assay on MCC-26, in the assay with MKL-1, in the assay on MKL-2, in the assay on UISO and in the assay on WaGa was “inactive” in each case. In addition, the Potency entry in the assay on C33A is “inactive”.
For `COCCc1ccc(OCC2CO2)cc1` (stereo not drawn), the Potency entry with MCC-13, in the assay with MCC-26, in the assay with MKL-1, with MKL-2, in the assay with UISO and in the assay with WaGa was “inactive” each time. For the same compound, in the assay on C33A, the Potency result was “inactive”.
With `Fc1ccc(C(c2ccc(F)cc2)N2CCNCC2)cc1`, the Potency result in the assay with MCC-13, in the assay on MCC-26, in the assay on MKL-1, in the assay on MKL-2, in the assay on UISO and in the assay on WaGa was “inactive” in each case. In addition, the Potency entry with C33A and with CAOV3 was “inactive” each time.
As for `O=C(O)c1ccc(OCCN2CCCCC2)cc1`, the Potency result with MCC-13, in the assay with MCC-26, in the assay on MKL-1, in the assay on MKL-2, in the assay with UISO and in the assay on WaGa was “inactive” throughout. Also, the Potency result in the assay on C33A was “inactive”.
Regarding `CC(=O)N(CC(=O)N(C)C)c1ccccc1`, the Potency entry in the assay on MCC-13, with MCC-26, in the assay with MKL-1, in the assay with MKL-2, in the assay with UISO and with WaGa was “inactive” in each case. Further, the Potency result in the assay with C33A is “inactive”.
As to `Nc1nnnn1-c1ccccc1`, the Potency result with MCC-13, in the assay with MCC-26, with MKL-1, with MKL-2, with UISO and in the assay on WaGa was “inactive” each time. Moreover, the Potency result with C33A and with CAOV3 was “inactive” in each case.
Turning to `CN1[C@@H]2CC[C@H]1CC(NC(=O)n1c(=O)[nH]c3ccccc31)C2` (stereo partly drawn), the Potency result with MCC-13, in the assay on MCC-26, in the assay on MKL-1, in the assay with MKL-2, in the assay on UISO and in the assay with WaGa was “inactive” throughout. In addition, the Potency result with C33A was “inactive”.
With `Cc1cc2nc3ccc(=[N+](C)C)cc-3sc2cc1N`, the Potency with MCC-13 was 2.99 µM (active); in the assay with MCC-26, 11.9 µM (active); in the assay on MKL-1, 596 nM (active); with MKL-2 it was 531 nM (active); with UISO, 1.68 µM (active); in the assay on WaGa, 668 nM (active). In addition, in the assay on C33A, the Potency was 3.98 µM (active).
Consider `Cc1cc(O)c2c(O)c3c(O)cccc3cc2c1`, for which the Potency entry in the assay with MCC-13, in the assay with MCC-26, with MKL-1, in the assay on MKL-2, with UISO and in the assay on WaGa was “inactive” throughout. Further, the Potency entry in the assay on C33A and in the assay with CAOV3 was “inactive” in each case.
As for `CC(C)=CCC/C(C)=C/CC/C(C)=C/C(=O)OCC(=O)[C@@]1(O)CC[C@H]2[C@@H]3CCC4=CC(=O)C=C[C@]4(C)[C@H]3[C@@H](O)C[C@@]21C`, the Potency entry in the assay with MCC-13, with MCC-26, in the assay on MKL-1, in the assay with MKL-2, in the assay on UISO and in the assay on WaGa was “inactive” each time. Moreover, the Potency entry in the assay with C33A and in the assay with CAOV3 was “inactive” throughout.
As to `O=C(O)CNC(=O)CNC(=O)CNC(=O)CSC(=O)c1ccccc1`, the Potency entry with MCC-13, in the assay on MCC-26, in the assay with MKL-1, with MKL-2, with UISO and in the assay on WaGa was “inactive” throughout.
`CC(C)OC(=O)c1cc2c(OCC(O)CNC(C)(C)C)cccc2[nH]1` (stereo not drawn): the Potency result in the assay with MCC-13, in the assay with MCC-26, in the assay with MKL-1, in the assay with MKL-2, in the assay with UISO and in the assay on WaGa was “inactive” throughout. Also, the Potency entry in the assay with C33A is “inactive”.
On to `COc1cc(C(=O)NC2CCCNC2)cc(OC)c1OC` (stereo not drawn), for which the Potency result with MCC-13, in the assay with MCC-26, with MKL-1, with MKL-2, with UISO and in the assay on WaGa was “inactive” throughout. For the same compound, in the assay with C33A, the Potency entry was “inactive”.
For `CC(C)NCCCC1(C(N)=O)c2ccccc2-c2ccccc21`, the Potency entry in the assay with MCC-13, with MCC-26, with MKL-1, in the assay with MKL-2, with UISO and in the assay with WaGa was “inactive” in each case. In addition, the Potency entry with C33A and with CAOV3 was “inactive” in each case.
`COC(=O)c1c(Cl)c(Cl)c(C(=O)OC)c(Cl)c1Cl`: the Potency entry in the assay with MCC-13, with MCC-26, in the assay on MKL-1, in the assay on MKL-2, in the assay on UISO and in the assay on WaGa was “inactive” throughout. Moreover, the Potency entry in the assay with C33A and in the assay with CAOV3 was “inactive” each time.
With `CCc1cccc2c(CCO)c[nH]c12`, the Potency entry in the assay with MCC-13, in the assay with MCC-26, with MKL-1, with MKL-2, in the assay with UISO and in the assay with WaGa was “inactive” each time. Also, the Potency result in the assay with C33A and in the assay with CAOV3 was “inactive” each time.
In the case of `CO[C@]1(NC(=O)CSC(F)F)C(=O)N2C(C(=O)O)=C(CSc3nnnn3CCO)CO[C@H]21`, the Potency result with MCC-13, in the assay on MCC-26, in the assay with MKL-1, in the assay with MKL-2, in the assay with UISO and in the assay with WaGa was “inactive” throughout. For the same compound, the Potency entry in the assay with C33A and in the assay on CAOV3 was “inactive” throughout.
With `CC(Oc1c(Cl)cccc1Cl)C1=NCCN1` (stereo not drawn), the Potency result in the assay with MCC-13, with MCC-26, with MKL-1, in the assay on MKL-2, with UISO and in the assay on WaGa was “inactive” throughout. Also, the Potency entry in the assay with C33A and with CAOV3 was “inactive” each time.
`COc1cc(C=O)ccc1O`: the Potency entry with MCC-13, with MCC-26, in the assay with MKL-1, in the assay on MKL-2, in the assay on UISO and in the assay with WaGa was “inactive” in each case. In addition, the Potency entry in the assay with C33A and with CAOV3 was “inactive” throughout.
For `CCCCCCCC(=O)[O-].CCCCCCCC(=O)[O-].[Zn+2]`, the Potency entry with MCC-13, with MCC-26, in the assay on MKL-1, in the assay with MKL-2, with UISO and in the assay on WaGa was “inactive” each time. The Potency entry with C33A and in the assay on CAOV3 was “inactive” throughout.
For the compound `CCCCC(=O)OCC(=O)[C@H]1[C@H](C)C[C@H]2[C@@H]3C[C@H](F)C4=CC(=O)C=C[C@]4(C)[C@@]3(F)[C@@H](O)C[C@@]21C`, the Potency result in the assay on MCC-13, in the assay with MCC-26, in the assay with MKL-1, in the assay on MKL-2, in the assay on UISO and in the assay on WaGa was “inactive” in each case. Moreover, the Potency result in the assay with C33A and in the assay with CAOV3 was “inactive” throughout.
